About 37,000 (12%) of roughly 300,000 compounds were called active. Many of the other results were omitted from the sample, so actives are more common in it than they were. A number with no mark means an inactive call. Cut-off read from the data, not from the text of the source: active = max response mostly above about 13% (no sharp cut-off); inactive = mostly below about 14%.

Our source for the max response values is PubChem BioAssay AID2314 (National Center for Advancing Translational Sciences (NCATS), 2010).

This test in a line: Cycloheximide Counterscreen for Small Molecule Inhibitors of Shiga Toxin. Note: read at 38.3 µM for the half of the compounds with a filed dose; 0% is about no effect. The settings on record: cell reporter, cycloheximide protein synthesis inhibition counterscreen; hits give high values. In general terms: A counterscreen serves to expose hits that act by an unwanted route or on another target.
For the compound `CCC(C)C(=O)Nc1ccccc1N1CCN(c2ccc(F)cc2)CC1` (stereo not drawn), the max response is 5.61%.
Next, `Cc1oc(-c2ccccc2F)nc1CS(=O)CC(=O)NCCN1CCCCC1C` (stereo not drawn): -6.49%; `COc1ccc(-c2cc(C(=O)N3CCN(Cc4ccc5c(c4)OCO5)CC3)on2)cc1OC`: -9.89%; `Cc1cc(C)cc(OCC(=O)Nc2cc(NC(=O)COc3cc(C)cc(C)c3)cc(C(=O)O)c2)c1`: -5.04%.
With `O=C(N/N=C/c1ccccn1)c1cccnc1`, the max response is 17.5% (active).
With `O=c1[nH]c(/C=C\c2cccc(C(F)(F)F)c2)nc(O)c1[N+](=O)[O-]`, the max response is -0.44%.
For `CC(C)Oc1c(Br)cc(Br)cc1/C=N/NC(N)=S` the value was -0.405%; for `Cc1ccc(NC(=O)CCC(=O)N/N=C/c2ccco2)c(C)c1`, -1.51%.
For `O=C(O)c1ccc(-n2nc(-c3ccccc3)c3ccccc3c2=O)cc1`, the max response was 15%.
Turning to `CCc1nc(Nc2ccc3nccnc3c2)c2oc3ccccc3c2n1`, the max response was 12.4% (active).
In the case of `Cc1ccc(CSc2nc3[nH]ncc3c(=O)[nH]2)cc1`, the max response was 44.4% (active).
On to `Cc1ccc(S(=O)(=O)N2CCC(C)CC2)cc1C(=O)NCc1ccccn1`, for which the max response was 5.45%.
For the compound `Cc1ccc(NC(=O)C(=O)NCc2ccco2)c(C)c1`, the max response was 41.1% (active).
For the compound `COc1ccc(C[C@H]2CN3C(=NC[C@H]3C)N2CCNC(=O)CCC2CCCCC2)cc1`, the max response is 5.31%.
Take `Cc1cccc(N2CCN(C(C)C(=O)N3CCc4ccccc43)CC2)c1C` (stereo not drawn): the max response is -5.33%.
Next, `C[C@H](NC(=O)OC(C)(C)C)c1nnc(SCC(N)=O)o1`: 1.54%; `O=C(Nc1n[nH]c(C(F)(F)F)n1)c1cccs1`: -2.4%.
Regarding `CC(=O)Nc1ccc(NC(=O)CSc2ncnc3c2cnn3Cc2ccccc2)cc1`, the max response is 6%.
As for `COc1ccc(N2CCN(C(=O)CNC(=O)c3ccc(Br)o3)CC2)cc1`, the max response was -1.81%.
For `COc1ccccc1C(=O)OCC(=O)NCCNC(=O)COC(=O)c1ccccc1OC` the value was -1.55%; for `O=C(NC(=S)Nc1ncccn1)c1ccccc1Br`, 14.4% (active).
For `S=c1[nH]nc(-c2ccco2)n1/N=C/c1ccccc1` the value was -1.31%; for `O=C(CCl)Nc1ccc(Sc2ccc(NC(=O)CCl)cc2)cc1`, 24.3% (active); for `Cc1ccc(S(=O)(=O)c2c[nH]c3ccc(C)cc3c2=O)cc1`, -2.63%.
On to `O=C1/C(=C/c2coc3ccc(O)cc3c2=O)SC(=S)N1c1ccccc1`, for which the max response is -2.68%.
With `COC(=O)c1sc(NC(=O)c2csc3c2CCCC3)nc1C`, the max response is 52.4% (active).
`CCOC(=O)C(C)n1cnc2scc(-c3ccc(C)c(C)c3)c2c1=O` (stereo not drawn): the max response is -0.876%.
Next, `O=C(NCCCN1CCOCC1)c1ccccc1NS(=O)(=O)c1ccc(Br)cc1`: 2.08%; `COc1ccc(C(C[N+](=O)[O-])n2nc(C)cc2C)cc1` (stereo not drawn): -0.331%.
For `C/C(=N\N(C)C)c1ccc(OCCOc2ccc([N+](=O)[O-])cc2)cc1`, the max response was 10.2%.
For `O=C(Nc1nnc(SCc2c(Cl)cccc2Cl)s1)C1CCCO1` (stereo not drawn) the value was 28% (active); for `CC(=O)c1c(C)n(-c2ccc(C)cc2)c2ccc(O)cc12`, -2.22%; for `CCOC(=O)C(C)n1cnc2sc(C)c(C)c2c1=O` (stereo not drawn), -0.534%.
